# Source: PubChem
# Rows were chosen to be rich in hits. Some 8.7% of all compounds tested hit in one or more screens of this group.
# BAZ2B block: blocks human BAZ2B; Potency, µM (highest dose often 114 µM), usual class: inhibitors; 360,000 tested, 4.4% active; AlphaScreen BAZ2B-H3K14Ac peptide displacement; Q9UIF8; AID 504333; further: nearly all actives have a fitted effect of over 60% in size
#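 In this displacement format the biotinylated H3(5-23) peptide acetylated at Lys14 serves as ligand at 50 nM, with BAZ2B at 50 nM in PBS pH 7.4 containing 0.01% Tween-20. Donor and acceptor beads are 10 ug/mL final.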
# JMJD2A Tudor: JMJD2A Tudor domain (human) inhibition | AlphaScreen JMJD2A-Tudor / H3K4me3 peptide binding | Potency, µM (doses to about 114 µM), hits mostly inhibitors | 390,000 tested, 4.4% active | AID 504339; further: nearly all actives have a fitted effect of over 50% in size
# 12-LOX inh: ALOX12 (human) lipoxygenase inhibition; P18054; purified 12hLO, xylenol orange hydroperoxide absorbance; Potency, µM (series often up to 108 µM), most hits filed as inhibitors; 580,000 tested, 1.1% active; AID 1671190
#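 Hydroperoxide product was detected by ferrous iron/xylenol orange as the 573 to 405 nm absorbance ratio. Arachidonic acid at 40 uM (final) was turned over for 30 min at room temperature by 150 nM human 12hLO, pH 7.0 Hepes buffer, after 15 min compound preincubation.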
# HP1b chromo inh: HP1-beta chromodomain-methylated histone interaction inhibition; P83916; AlphaScreen HP1-beta / biotin-H3K9me3 peptide binding; Potency, µM (highest dose often 114 µM), usual class: inhibitors; 390,000 tested, 0.56% active; further: nearly all actives have a fitted effect of over 70% in size
#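 HP1-beta protein (50 nM final) preincubated 30 min at room temperature with biotinylated H3(1-18)K9me3 peptide (50 nM) in PBS pH 7.4, 0.01% Tween-20, then compound added for 30 min. AlphaScreen streptavidin donor/nickel chelate acceptor beads (10 ug/mL final), 30 min dark, luminescence read.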
# Sfp PPTase inh: inhibitors of Bacillus subtilis Sfp phosphopantetheinyl transferase; Q9F4F7; Biochemical Sfp PPTase activity, qHTS; Potency, µM, actives largely listed as inhibitors; 310,000 tested, 3.5% active; AID 1490;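 further: the enzyme is Sfp with the accession as filed and its product quenches rhodamine fluorescence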
#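 Sfp 15 nM + cpd, 15 min RT; start w/ rhodamine-CoA 5 uM, BHQ-2-YbbR 12.5 uM (final); 50 mM Hepes pH 7.6, 10 mM MgCl2, 0.01% NP-40, 0.01% BSA; read 525/598 nm at 0 and 30 min.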
# G9a block: G9a (human) methyltransferase inhibition | 350,000 tested, 8.8% active | Potency, µM (series often up to 102 µM), usual class: inhibitors | Q96KQ7 | AID 504332 | G9a H3K9 monomethylation, AlphaScreen, 2 h; further: nearly all actives have a fitted effect of over 75% in size
#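 G9a (20 nM) preincubated 15 min RT with compounds, then 500 nM biotinylated H3K9 peptide and 20 uM SAM added; 2 h RT reaction. Monomethyl-H3K9 product detected by AlphaScreen with anti-H3K9me1 antibody, streptavidin donor and anti-rabbit IgG acceptor beads.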
# Hits are given with their value; – = inactive; ? = inconclusive; · = no result shown; [ ] = dose if it differs, or a comment. The call rests on the fitted dose curve; in most records, active means well fitted curve in the direction sought with a large enough effect; inconclusive means small, poorly fitted or top-dose-only effect, or another doubt; inactive means no such curve, though single readings can be large; an effect the other way counts as inactive or inconclusive.
SMILES,BAZ2B block,JMJD2A Tudor,12-LOX inh,HP1b chromo inh,Sfp PPTase inh,G9a block
Cn1c(=O)c2[nH]c(Nc3ccccc3)nc2n(C)c1=O,–,–,–,–,?,–
O=C(Cc1ccccc1C(F)(F)F)N1CCC2(CC1)[C@H](O)C[C@@H]2O,·,·,–,·,·,·
CC(SCc1cccc(Cl)c1)C(=O)NC(N)=O (stereo not drawn),·,·,–,·,·,·
CCOC(=O)c1[nH]c(C)c(CCC(=O)Nc2ccc(OC)c(OC)c2)c1C,·,·,–,·,·,·
COc1cc(NC(=O)c2ccc(C)cc2C)ccc1NC(=O)c1cccs1,–,–,–,–,–,–
CCOc1cc(N2CCOCC2)c(OCC)cc1NC(=O)c1cccc(N(C)C)c1,39.8µM,?,–,?,–,44.7µM
COc1ccc(-n2c(=S)[nH]c3cc(C(=O)NCCCN4CCCC4=O)ccc3c2=O)c(OC)c1,–,14µM,?,–,–,32µM
CN1CCN(C(CNC(=O)C(=O)Nc2ccc3c(c2)OCO3)c2ccc(F)cc2)CC1 (stereo not drawn),–,–,?,–,·,50.1µM
COCCNC(=S)NCc1ccc2[nH]c3c(c2c1)CCCC3,·,56µM,?,–,–,45µM
COCCNCC(O)CON=C1c2ccccc2-c2ccccc21 (stereo not drawn),–,–,–,–,–,–
Nc1nonc1N/N=C/c1c(O)ccc2ccccc12,–,–,–,–,–,?
Cc1ccc(O[C@H]2COCC[C@H]2NC(=O)c2cc(CC(C)C)nc(N)n2)cn1,·,·,–,·,·,·
CCCCN1C(=O)C(O)=C(C(C)=O)C1c1ccc(OC)cc1OC (stereo not drawn),50µM,50µM,8.9µM,–,–,?
COCCNC(=O)NC(=O)CSc1nc(C)c(C)c(C)n1,–,–,–,–,–,45µM
C/C(O)=C\c1nc2ccccc2oc1=O,–,–[11.4 µM],–,–,?,?
COc1ccccc1-c1nnc(SC/C(O)=C(\C#N)c2nc3ccccc3[nH]2)n1C1CCCCC1,–,89µM,–,?,–,32µM
Oc1cc2c(cc1C(c1ccc(Br)cc1)N1CCCC1)OCO2 (stereo not drawn),40µM,7.9µM,11µM,16µM,18µM,1.6µM
COc1ccccc1CCNC(=O)Cn1nc2c(cc1=O)CCCC2,·,·,–,·,·,·
CCN1CCN(c2nc3ccccc3nc2C(C#N)S(=O)(=O)c2ccc(Cl)cc2)CC1 (stereo not drawn),·,·,45µM,·,·,·
OCC1CN(Cc2ccccc2)CC12CCN(C1CCC1)CC2 (stereo not drawn),·,·,–,·,·,·
COCCN1C(=O)c2cccn2CC1CNC(=O)c1ccc(OC)c(OC)c1 (stereo not drawn),·,·,–,·,·,·
Cc1ccc2c(c1)c1c3n2CCN(C(=O)CN2CCN(C)CC2)C3CCC1 (stereo not drawn),?,?,–,–,–,44.7µM
O=C(CSc1nnc(-c2ccccc2)c(-c2ccccc2)n1)NCc1ccco1,?,–,–,?,?,–
CCNCc1ccc(OCCO)c(OC)c1,·,·,–,·,·,·
COc1cc2c(ccc3cc(OC)c(OC)c(O)c32)cc1O,7.1µM,10µM,?,?,–,?
SMILES,BAZ2B block,JMJD2A Tudor,12-LOX inh,HP1b chromo inh,Sfp PPTase inh,G9a block
CCCCCCCOc1ccc(-c2ccc(C3CCC(CC)CC3)cn2)cc1F (stereo not drawn),·,·,–,·,·,·
O=C(O)c1cccnc1C(=O)N1CCc2c([nH]c3ccccc23)C1C(F)(F)F (stereo not drawn),–,?,–,–,–,56µM
COc1cccc2c1C1COC3C4CC(C(=O)O)C(C(C2)N13)N4C (stereo not drawn),·,12.6µM,?,–,·,·
Nc1ccc2c(c1Cl)C(=O)c1ccc(N)c(Cl)c1C2=O,56µM,56µM,–,–,–,25µM
CC(C)(C)C(=O)N1CCN(Cc2ccco2)CC1,·,·,–,·,·,·
O=C(c1ccc(Cl)cc1)N1CCN(c2cc(-c3ccc(Cl)cc3)[nH]n2)CC1,·,·,–,·,·,·
Cc1n[nH]c(=O)c2c(NC(=O)COC(=O)COc3cccc(Br)c3)oc(C)c12,–,–,–,–,·,18µM
Cc1cc(C)n2c(Br)c(CSc3nc4ccccc4o3)nc2n1,–,?,?,–,50µM,?
